This assay in a line: chemical genetic growth profiling, strain panel (AID 1159580).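 Further: tested at 20 µM; growth read once vehicle control cultures reached saturation at 30 °C; 1 = growth at the plate median or of vehicle wells; lower values mean less growth of the strain.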 The settings on record: growth OD.
The mark [1] stands for this setting: S. cerevisiae deletion strains, locus YAL013W, strain DEP1, hits give low values.
The mark [2] stands for this setting: S. cerevisiae deletion strains, locus YAL040C, strain CLN3, hits give low values.
Where [3] appears, read: S. cerevisiae deletion strains, locus YCL061C, strain MRC1 (second series), hits give low values.
[4] abbreviates: S. cerevisiae deletion strains, locus YDR150W, strain NUM1, hits give low values.
Where [5] appears, read: S. cerevisiae deletion strains, locus YDR363W, strain ESC2, hits give low values.
Where [6] appears, read: S. cerevisiae deletion strains, locus YER002W, strain NOP16, hits give low values.
Setting [7] is: S. cerevisiae deletion strains, locus YGR078C, strain PAC10, hits give low values.
[8] abbreviates: S. cerevisiae deletion strains, locus YMR307W, strain GAS1, hits give low values.
Setting [9] is: S. cerevisiae deletion strains, locus YNL153C, strain GIM3, hits give low values.
The mark [10] stands for this setting: S. cerevisiae deletion strains, locus YNL175C, strain NOP13, hits give low values.
Setting [11] is: S. cerevisiae deletion strains, locus YNL197C, strain WHI3, hits give low values.
Setting [12] is: S. cerevisiae deletion strains, locus YNL224C, strain SQS1, hits give low values.
Setting [13] is: S. cerevisiae deletion strains, locus YNL322C, strain KRE1, hits give low values.
Setting [14] is: S. cerevisiae deletion strains, locus YOR083W, strain WHI5 (second series), hits give low values.
Where [15] appears, read: S. cerevisiae deletion strains, locus YJR075W, strain HOC1, hits give low values.
The mark [16] stands for this setting: S. cerevisiae deletion strains, locus YMR263W, strain SAP30, hits give low values.
The mark [17] stands for this setting: S. cerevisiae deletion strains, locus YNL128W, strain TEP1, hits give low values.
The mark [18] stands for this setting: S. cerevisiae deletion strains, locus YPL241C, strain CIN2, hits give low values.
Setting [19] is: S. cerevisiae deletion strains, locus YBR229C, strain ROT2, hits give low values.
Setting [20] is: S. cerevisiae deletion strains, locus YCL061C, strain MRC1, hits give low values.
The mark [21] stands for this setting: S. cerevisiae deletion strains, locus YDL101C, strain DUN1, hits give low values.
Where [22] appears, read: S. cerevisiae deletion strains, locus YEL061C, strain CIN8, hits give low values.
Where [23] appears, read: S. cerevisiae deletion strains, locus YHR030C, strain SLT2, hits give low values.
Where [24] appears, read: S. cerevisiae deletion strains, locus YHR087W, strain rtc3, hits give low values.
[25] abbreviates: S. cerevisiae deletion strains, locus YJR043C, strain POL32, hits give low values.
Setting [26] is: S. cerevisiae deletion strains, locus YLR039C, strain RIC1, hits give low values.
[27] abbreviates: S. cerevisiae deletion strains, locus YLR058C, strain SHM2 (second series), hits give low values.
Setting [28] is: S. cerevisiae deletion strains, locus YLR085C, strain ARP6, hits give low values.
Setting [29] is: S. cerevisiae deletion strains, locus YLR262C, strain YPT6, hits give low values.
Setting [30] is: S. cerevisiae deletion strains, locus YML094W, strain GIM5, hits give low values.
Setting [31] is: S. cerevisiae deletion strains, locus YMR219W, strain ESC1, hits give low values.
Where [32] appears, read: S. cerevisiae deletion strains, locus YNL298W, strain CLA4 (second series), hits give low values.
Setting [33] is: S. cerevisiae deletion strains, locus YNR030W, strain Alg12, hits give low values.
Setting [34] is: S. cerevisiae deletion strains, locus YPL055C, strain LGE1, hits give low values.
[35] abbreviates: S. cerevisiae deletion strains, locus YPR135W, strain CTF4, hits give low values.

Screen size: about 5,500 compounds; about 2,000 (36%) were called active. Another 18% or so got no clear call; they are omitted. The list shows a part of the results. Unmarked numbers belong to inactive results. No stated cut-off is given here; in the data, active means normalized growth mostly below about 0.91 (no sharp cut-off); inconclusive means no clear call, values can overlap the other calls; inactive means mostly above about 0.92.

Consider `Cn1ccc2cc3c(cc21)CCN3C(=O)Nc1cccnc1`, for which the normalized growth runs as follows: under setting [1], 0.995; under setting [2], 1; under setting [3], 1.01; under setting [4], 0.992; under setting [5], 0.999; under setting [6], 0.999. Further, the normalized growth under setting [7] was 0.998; the normalized growth under setting [8] was 1.01; the normalized growth under setting [9] is 0.976; the normalized growth under setting [10] was 0.981; the normalized growth under setting [11] is 1; the normalized growth under setting [12] was 0.989. Further, the normalized growth reads like this: under setting [13], 1.01; under setting [14], 0.969.

As for `COc1cc2c(cc1C(F)(F)F)N(C(=O)Nc1cc(F)cc(-c3cccnc3)c1)CC2`, the normalized growth was 1.01 under setting [1]; 1.08 under setting [2]; 1 under setting [3]; 1.02 under setting [4]; 1 under setting [5]; 1.05 under setting [6]. The normalized growth was 1.11 [resistant] (active) under setting [15]; 1.01 under setting [16]; 1.05 under setting [17]; 1.01 under setting [10]; 1.01 under setting [11]; 1.02 under setting [12]. Also, the normalized growth was 1.01 under setting [13], 0.9 under setting [14] and 1.01 under setting [18].

Take `CN1CCc2cc(NC(=O)Nc3cccnc3)ccc21`: the normalized growth is, setting by setting: under setting [2], 0.994; under setting [3], 0.996; under setting [6], 0.996; (S. cerevisiae deletion strains, locus YGR229C, strain SMI1, hits give low values) 0.988; under setting [17], 0.994; under setting [9], 1.01. The normalized growth is 1.01 under setting [10], 0.992 under setting [11], 1.03 under setting [12] and 0.977 under setting [14].

As to `c1ccc(C2CC2)c(OCC2=NCCN2)c1`, the normalized growth by setting is: under setting [2], 1.05; under setting [3], 1.01; under setting [4], 1; under setting [5], 1.02; under setting [6], 0.98; under setting [7], 1.01. For the same compound, the normalized growth under setting [16] is 1.01; the normalized growth under setting [10] is 0.994; the normalized growth under setting [11] is 0.984; the normalized growth under setting [12] is 0.994; the normalized growth under setting [13] is 0.999; the normalized growth under setting [14] was 1.02. Moreover, under setting [18], the normalized growth was 1.01.

`O=C1c2cccc3c(SCCO)ccc(c23)C(=O)N1CCc1ccccn1`: the normalized growth is 0.999 under setting [1]; 0.997 under setting [19]; 1 under setting [20]; 1.09 under setting [21]; 1.01 (S. cerevisiae deletion strains, locus YDL134C, strain PPH21, hits give low values); 1.02 under setting [4]. For the same compound, the normalized growth is, setting by setting: under setting [22], 1; under setting [7], 1.01; under setting [23], 0.903; under setting [24], 1; (S. cerevisiae deletion strains, locus YJL187C, strain SWE1, hits give low values) 0.845 (active); under setting [25], 0.994. The normalized growth is 0.984 under setting [15]; 1 under setting [26]; 0.991 under setting [27]; 0.948 under setting [28]; 1 under setting [29]; 1.01 under setting [30]. Further, the normalized growth reads like this: under setting [31], 0.995; under setting [16], 1.01; under setting [17], 1; under setting [9], 0.995; under setting [32], 0.993; under setting [13], 0.996. Also, the normalized growth is 0.989 under setting [33], 1.03 under setting [34], 0.989 under setting [18] and 0.907 under setting [35].

Take `O=C1CNC(=S)N1CCc1ccccn1`: the normalized growth by setting is: under setting [1], 0.992; under setting [19], 0.987; under setting [20], 0.99; under setting [21], 0.978; under setting [4], 0.994; under setting [22], 0.999. Also, the normalized growth reads like this: under setting [7], 0.987; under setting [23], 0.951; under setting [24], 0.992; under setting [25], 0.991; under setting [15], 1.01; under setting [26], 0.973. Besides, the normalized growth under setting [27] is 0.979; the normalized growth under setting [28] was 1.02; the normalized growth under setting [29] was 0.962; the normalized growth under setting [30] was 0.945; the normalized growth under setting [31] was 0.993; the normalized growth under setting [16] is 1. For the same compound, the normalized growth was 1.08 under setting [8]; 1.01 under setting [9]; 0.966 under setting [32]; 0.983 under setting [13]; 0.98 under setting [33]; 0.997 (S. cerevisiae deletion strains, locus YOL006C, strain TOP1, hits give low values). The normalized growth reads like this: under setting [34], 0.998; under setting [18], 1.03; under setting [35], 0.914; (S. cerevisiae strains, strain wild type, hits give low values) 0.969.

These data come from PubChem BioAssay AID1159580 (chemical genetic matrix, 2015).
